This note sets out measurements from PubChem BioAssay AID1224921 (Broad Institute, 2016).

The structures appear in SMILES notation. Screen size: about 1,400 compounds; about 350 (25%) were called active. Another 2% or so got no clear call; they are omitted. The list is a sample of the results. Results with a measured potency or affinity are listed apart. Values without a mark were called inactive. The rule behind the calls is not given here.

The assay is described as follows: inhibitors of Clostridioides difficile proliferation – 4-point retest, confirmation (AID 1224921).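 Note: plate controls were DMSO wells for no effect and levofloxacin 16 µg/mL wells for full effect.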 Particulars: Clostridioides difficile clinical isolate growth, OD600, 24 h, active compounds read low; at 30 µM unless noted.
As to `COc1cccc(-c2ccc3c(c2)O[C@@H](CN(C)Cc2cccnc2)[C@H](C)CN([C@H](C)CO)S3(=O)=O)c1`, the max activity is 34.9%.

Regarding `C[C@@H]1CN([C@H](C)CO)C(=O)c2cccc(NC(=O)c3nc4ccccc4s3)c2O[C@H]1CN(C)Cc1ccc2c(c1)OCO2`, the max activity is 20.2%. In the case of `O=C(C[C@H]1C[C@H]2c3cc(NC(=O)C4CCC4)ccc3O[C@H]2[C@H](CO)O1)NCCc1ccccc1` it was -11.7% [at 1.95 µM]; in that of `CCC(=O)N1C[C@H](C)[C@H](OC)CN(C)C(=O)c2ccc(NC(=O)Nc3ccc(Cl)cc3)cc2OC[C@H]1C`, 20%. In the case of `Cc1ccccc1S(=O)(=O)NCC[C@H]1CC[C@H](NC(=O)Nc2cccc(Cl)c2)[C@H](CO)O1` it was 6.17% [at 35 µM]; in that of `CCC(=O)N[C@@H]1CC[C@H](CC(=O)NCc2ccccc2F)O[C@@H]1CO`, -16.5% [at 8 µM]. In the case of `CCC(=O)N[C@H]1CC[C@H](CC(=O)NCc2ccccc2F)O[C@H]1CO` it was -6.85% [at 0.5 µM]; in that of `CCC(=O)N[C@@H]1CC[C@@H](CC(=O)NCc2ccccc2F)O[C@@H]1CO`, -13% [at 8 µM]; in that of `N#C[C@H]1[C@H](c2ccc(C#Cc3ccccc3F)cc2)[C@@H](CO)N1C(=O)C1CCC1`, 26.9%. Consider `C[C@@H]1CN([C@H](C)CO)S(=O)(=O)c2ccc(C#CC3CCCCC3)cc2O[C@@H]1CN(C)Cc1cccnc1`, for which the max activity is 42.2%. For `CO[C@H]1CN(C)C(=O)c2ccc(NC(=O)c3ccc(F)cc3)cc2OC[C@H](C)N(C(=O)CN(C)C)C[C@@H]1C`, the max activity was -12.9%. With `COc1ccccc1C#Cc1ccc2c(c1)O[C@@H](CN(C)Cc1cccnc1)[C@H](C)CN([C@H](C)CO)S2(=O)=O`, the max activity is 35.7%. Turning to `O=C(C[C@H]1C[C@@H]2c3cc(NC(=O)Nc4ccc(C(F)(F)F)cc4)ccc3O[C@@H]2[C@H](CO)O1)NCc1ccc2c(c1)OCO2`, the max activity was 9.19%. `C[C@@H]1CN([C@@H](C)CO)S(=O)(=O)c2ccc(C#CCC3CCCC3)cc2O[C@H]1CN(C)C(=O)c1ccccn1`: the max activity was 25.9%. With `CO[C@H]1CN(C)C(=O)c2ccc(NC(=O)C3CC3)cc2OC[C@@H](C)N(Cc2cccc(F)c2)C[C@H]1C`, the max activity is 15.9%. In the case of `CO[C@H]1CN(C)C(=O)c2ccc(NC(=O)c3ccc(F)cc3)cc2OC[C@@H](C)N(C(=O)CN(C)C)C[C@@H]1C` it was -6.76% [at 0.5 µM]; in that of `C[C@H]1CN([C@@H](C)CO)S(=O)(=O)c2ccc(C#CC3CC3)cc2O[C@@H]1CN(C)Cc1cccnc1`, 36.4%; in that of `COc1ccccc1C#Cc1ccc2c(c1)O[C@@H](CN(C)Cc1ccncc1)[C@H](C)CN([C@H](C)CO)S2(=O)=O`, 34.5%.

As for `CO[C@@H]1CN(C)C(=O)c2cc(NC(C)=O)ccc2OC[C@@H](C)N(CCc2ccccc2)C[C@@H]1C`, the max activity is 18.4%. The same measure for `CO[C@@H]1CN(C)C(=O)c2ccc(NC(=O)c3nc4ccccc4s3)cc2OC[C@H](C)N(Cc2ccncc2)C[C@H]1C`: 21.3%; for `COc1ccc(NC(=O)Nc2ccc3c(c2)[C@H]2C[C@H](CC(=O)N4CCc5ccccc5C4)O[C@@H](CO)[C@H]2O3)cc1`: -11.6% [at 0.5 µM]. The same measure for `CCCC(=O)Nc1ccc2c(c1)OC[C@@H](C)N(C(=O)Cc1cccnc1)C[C@@H](C)[C@H](OC)CN(C)C2=O`: -13.6% [at 1.95 µM]; for `COCC(=O)N(C)C[C@@H]1Oc2cc(C#Cc3ccccc3)ccc2S(=O)(=O)N([C@@H](C)CO)C[C@@H]1C`: 7.66%.

Take `CO[C@@H]1CN(C)C(=O)c2ccc(NC(=O)c3nc4ccccc4s3)cc2OC[C@@H](C)N(Cc2cccnc2)C[C@@H]1C`: the max activity was 29.5%. The same measure for `CO[C@H]1CN(C)C(=O)c2cc(NC(=O)c3ccccc3)ccc2OC[C@@H](C)N(C)C[C@H]1C`: 10.4%; for `COc1ccc(S(=O)(=O)N2C[C@@H](O)COC[C@H]3O[C@H](CC(=O)NCc4ccc(Cl)c(Cl)c4)CC[C@@H]32)cc1`: 33.9% [at 0.5 µM]; for `Cc1ccc(S(=O)(=O)N2C[C@@H](O)COC[C@@H]3O[C@@H](CC(=O)NCC4CCCCC4)CC[C@H]32)cc1`: 22.7% [at 8 µM]. Take `Cc1ccc(S(=O)(=O)N2C[C@H](O)COC[C@H]3O[C@H](CC(=O)NCc4ccc(Cl)c(Cl)c4)CC[C@@H]32)cc1`: the max activity was 26.4% [at 8 µM]. The same measure for `C[C@H](CO)N1C[C@H](C)[C@H](CN(C)Cc2cccnc2)Oc2cc(C#CC3CCCCC3)ccc2S1(=O)=O`: 30.4%.

On to `C[C@@H]1CN([C@@H](C)CO)C(=O)Cc2cc(N(C)C)ccc2O[C@@H]1CN(C)Cc1ccc(-c2ccccc2)cc1`, for which the max activity was 57.8%. The same measure for `C[C@@H]1CN([C@H](C)CO)C(=O)c2cc(-c3ccccc3)cnc2O[C@@H]1CN(C)Cc1ccccn1`: -13.1% [at 1.95 µM]; for `O=C(C[C@@H]1C[C@@H]2c3cc(NC(=O)Nc4ccc(C(F)(F)F)cc4)ccc3O[C@@H]2[C@H](CO)O1)NCc1ccc2c(c1)OCO2`: 9.21% [at 1.95 µM].

Turning to `CC(C)NC(=O)N[C@H]1CC[C@H](CC(=O)NCCCN(C)C)O[C@H]1CO`, the max activity is -16.5% [at 1.95 µM]. In the case of `C[C@@H]1CN([C@H](C)CO)C(=O)c2c(c3ccccc3n2C)-c2ccccc2CO[C@@H]1CN(C)S(=O)(=O)c1cccc(F)c1` it was 42% [at 35 µM].
